Screening data as filed in PubChem BioAssay.
Rows were chosen to be rich in hits. Some 1.6% of all compounds tested hit in one or more screens of this group.
KCNQ2 inh = rat KCNQ2 potassium channel inhibitors, primary screen, cell-based, CHO-K1, FluxOR thallium flux, B-score. Potassium voltage-gated channel subfamily KQT member 2 (Rattus norvegicus), O88943. 20 min; stronger effect = lower value. B-score at 10 µM. 1.1% of 310,000 active. AID 2156, 2009;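 active means fluorescence ratio B-score at most minus 3 library SDs, with starting brightness B-score within 2 library SDs, cut at about -5.5 in these data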
KCNQ2 enhance = potentiators of rat KCNQ2 potassium channel. CHO-K1 KCNQ2, FluxOR thallium flux fluorescence; stronger effect = higher value. B-score at 10 µM. 0.54% of 310,000 active. AID 2239, 2010;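 active means fluorescence ratio B-score at least 3 SD of library B-scores, with initial fluorescence B-score within 3 of them, cut at about 5.3 in these data; same plate scores as AID 2156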;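 further: B-score of peak minus minimum over baseline fluorescence ratio after K+ and Tl+ stimulus; positive B-score means potentiation of KCNQ2 with more thallium influx and brighter signal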
Kir21 conf inh = mouse Kir2.1 channel blockers, retest, confirmation, cell-based, FluxOR thallium flux, duplicate; shares compounds with KCNQ2 enhance; Kir2.1-expressing cells, FluxOR thallium flux fluorescence; stronger effect = lower value; 41% of 2,300 active; Tl flux remaining, % of negative control (stronger effect = lower value), % at 10 µM; AID 2032, 2009;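 active means Primary-screen hit whose thallium flux fell at least 3 control SD below untreated wells in both duplicates, with normal baseline fluorescence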
HEK293 Tl flux = parental HEK293 activity in Kir2.1 inhibitor counter-screen. shares compounds with KCNQ2 enhance. parental HEK293 cells, FluxOR thallium flux fluorescence; 0% = unstimulated blank wells. FluxOR signal as % of negative control (100 = no effect), % at 10 µM. 19% of 2,300 active;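 active means dye signal at least 3 control SD above or below untreated wells in both duplicates, raw fluorescence within 3, either direction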;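 further: percent is based on the flux ratio of peak minus minimum fluorescence over baseline F0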
CHO-K1 ctr = nonspecific thallium flux increase in parental CHO-K1, confirmation, counter-screen for KCNQ2 potentiator project, cell-based, FluxOR thallium flux, duplicate; 43% of 1,200 active; parental CHO-K1 cells, FluxOR thallium flux fluorescence; zero = vehicle mean+3SD, 100% = vehicle-minus-blank window; activity increase over 3SD of controls, % at 10 µM; shares compounds with KCNQ2 enhance;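 active means signal rise of at least 3 SD above the untreated control mean, in both duplicate wells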;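 further: counter screen of KCNQ2 potentiator hits so any rise reflects channel-independent effects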
KCNQ1 sel pot = human KCNQ1 channel potentiation off-target, confirmation, selectivity assay for KCNQ2 potentiator project, cell-based, CHO, FluxOR thallium flux | 28% of 1,200 active | CHO KCNQ1 stable, FluxOR thallium flux fluorescence; beyond 3SD, as % of vehicle-control signal | shares compounds with KCNQ2 enhance | activation over 3SD threshold, % at 10 µM;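 active means fluorescence ratio rise of at least 3 SD of vehicle wells above their mean, in both replicate wells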
KCNQ2 pot conf = rat KCNQ2 channel potentiators, confirmation, cell-based, CHO, FluxOR thallium flux, duplicate; shares compounds with KCNQ2 enhance; CHO-KCNQ2 cells, FluxOR thallium flux fluorescence; potentiation, less the hit threshold, % at 10 µM; 68% of 1,200 active; AID 2287, 2010;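 active means fluorescence ratio rising 3 SD or more over the vehicle control mean in both replicates, plus primary screen hit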;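 further: peak minus minimum thallium fluorescence divided by baseline after K/Tl stimulus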
Kir21 spec = mouse Kir2.1 channel activation off-target, confirmation, selectivity assay for KCNQ2 potentiator project, cell-based, HEK293, FluxOR thallium flux. shares compounds with KCNQ2 enhance. HEK293 Kir2.1, FluxOR thallium flux fluorescence. activity over 3SD threshold, % at 10 µM. 2% of 1,200 active. AID 2345, 2010;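 active means fluorescence ratio rise of at least 3 SD above the vehicle-control mean, seen in both replicates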
KCNQ2 W236L pot = potentiators of retigabine-insensitive KCNQ2 W236L, mechanism study for KCNQ2 potentiator project, cell-based, rat KCNQ2 W236L, CHO, automated patch clamp | automated patch clamp current | 10% of 940 active | shares compounds with KCNQ2 enhance | current increase over 3SD of negative controls (%), stronger effect = higher value, % at 25 µM | AID 2558, 2010;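 active means current increase at least 3 SD of the untreated controls above them in both duplicate recordings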
Target sequence (O88943 whole entry W236L, looked up): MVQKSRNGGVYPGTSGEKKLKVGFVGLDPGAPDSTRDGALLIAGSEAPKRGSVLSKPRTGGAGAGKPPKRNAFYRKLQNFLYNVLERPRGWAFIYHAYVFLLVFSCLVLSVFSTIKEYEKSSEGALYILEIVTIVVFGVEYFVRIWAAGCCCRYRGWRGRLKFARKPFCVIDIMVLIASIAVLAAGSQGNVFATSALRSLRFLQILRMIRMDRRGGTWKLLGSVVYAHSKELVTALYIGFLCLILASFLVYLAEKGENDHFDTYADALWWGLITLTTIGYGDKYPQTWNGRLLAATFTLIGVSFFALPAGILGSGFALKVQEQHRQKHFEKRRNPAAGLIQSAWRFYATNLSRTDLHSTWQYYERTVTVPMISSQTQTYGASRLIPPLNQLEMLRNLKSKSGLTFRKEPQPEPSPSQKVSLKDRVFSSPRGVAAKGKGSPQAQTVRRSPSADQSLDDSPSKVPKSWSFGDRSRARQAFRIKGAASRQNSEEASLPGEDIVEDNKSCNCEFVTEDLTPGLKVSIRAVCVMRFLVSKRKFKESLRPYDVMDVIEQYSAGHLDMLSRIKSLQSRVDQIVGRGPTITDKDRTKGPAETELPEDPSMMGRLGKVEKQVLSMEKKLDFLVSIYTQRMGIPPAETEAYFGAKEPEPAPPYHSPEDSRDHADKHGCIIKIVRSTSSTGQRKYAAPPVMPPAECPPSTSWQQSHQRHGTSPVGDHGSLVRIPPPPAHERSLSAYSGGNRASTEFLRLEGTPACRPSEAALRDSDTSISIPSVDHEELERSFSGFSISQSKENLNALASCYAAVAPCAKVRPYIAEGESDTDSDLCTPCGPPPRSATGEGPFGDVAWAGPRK
Numbers stand for hits; 0 = inactive; - = not tested or not shown.

SMILES	KCNQ2 inh	KCNQ2 enhance	Kir21 conf inh	HEK293 Tl flux	others
COC(=O)CN(c1cccc(C)c1)S(=O)(=O)c1ccccc1	0	0	-	-
Cn1c(CNC(=O)c2ccc(F)cc2)cc2ccccc21	0	6.5	0	0	CHO-K1 ctr=0;KCNQ1 sel pot=78;KCNQ2 pot conf=0;Kir21 spec=0;KCNQ2 W236L pot=0
Cc1cccc(-n2nnc3c(=O)n(Cc4ccccn4)cnc32)c1	0	0	-	-
C1=CCN(Cc2ccccc2)C1	0	0	-	-
CCOC(=O)c1c(C2CC2)csc1NC(=O)COC(=O)CCS(=O)(=O)c1ccc(C)cc1	0	-	-	-
Cc1ccc(C(=O)C(C)OC(=O)c2cc(=O)[nH]c3ccccc23)cc1 (configuration not stated)	0	0	-	-
C/C(=N\NC(=O)c1cc2ccccc2cc1O)c1cc2ccccc2o1	0	21	0	452%	CHO-K1 ctr=93;KCNQ1 sel pot=0;KCNQ2 pot conf=69;Kir21 spec=0;KCNQ2 W236L pot=0
CCOC(=O)c1c(-c2ccccc2)oc2ccc(OCC(O)CN(C)C)cc12 (configuration not stated)	-5.6	0	0	0
CC(OC(=O)c1ccc(-c2ccc(O)cc2)cc1)C(=O)NC1CCCCC1C (configuration not stated)	0	-	-	-
CC(/C=N/n1c(C2CCCCC2)n[nH]c1=S)=C\c1ccccc1	0	8.35	0	0	CHO-K1 ctr=92.0;KCNQ1 sel pot=23.4;KCNQ2 pot conf=0;Kir21 spec=0
CCOc1cc(CNC2CCCC2)cc(Cl)c1OCc1ccccc1	0	-	34%	134%
CC1CCC(C(C)C)C(OC(=O)COC(=O)c2ccc(=O)[nH]c2)C1 (configuration not stated)	0	0	-	-
C=CCNCCOCCOc1ccc(Cl)cc1C(C)(C)C	0	-	-	-
COc1ccc(CCNC(=O)C2CCN(S(=O)(=O)c3ccc(NC(C)=O)cc3)CC2)cc1OC	0	0	-	-
O=C(CSc1nnc(SCc2ccc(Cl)cc2)s1)N/N=C/c1ccc(Cl)cc1Cl	0	-	-	-
Cn1nccc1NS(=O)(=O)c1ccc(NC(=O)C(F)(F)F)cc1	0	-	-	-
CC(NS(=O)(=O)c1ccccc1)C1CC2CCC1C2 (configuration not stated)	0	0	-	-
CC1CCN(C(C(=O)O)c2ccccc2)CC1 (configuration not stated)	0	-	-	-
O=C(C1=C(Nc2ccccc2)c2ccccc2S(=O)(=O)N1)c1ccccc1	0	0	-	-
Clc1ccc2nc(COc3ccccc3)[nH]c2c1	0	-	-	-
O=S(=O)(c1ccc(NC(=S)N/N=C/c2ccc(O)c(O)c2)cc1)N1CCOCC1	0	-	-	-
O=C(COc1ccc(-c2nnc(N3CCCCC3)c3ccccc23)cc1)N1CCCCC1	0	-	-	-
CC(C)(C)NC(=O)CN(C(=O)C(=O)Nc1ccc2c(c1)OCCO2)N1CCOCC1	0	0	-	-
CCc1ccc2[nH]c(O)c(N=NC3=NC(=O)CS3)c2c1	0	-	-	-
O=C(CCNS(=O)(=O)c1cccc2nonc12)NC1CCCCC1	0	0	-	-
SMILES	KCNQ2 inh	KCNQ2 enhance	Kir21 conf inh	HEK293 Tl flux	others
O=C1S/C(=C/c2ccccc2F)C(=O)N1CCN=C1NS(=O)(=O)c2ccccc21	0	0	-	-
O=S(=O)(NCCc1ccc(Cl)cc1)c1cccc2cccnc12	0	-	-	-
COc1ccc(Cc2nnc(NC(=O)c3ccccc3F)s2)cc1	0	0	-	-
COc1cccc(CC(=O)Nc2ccccc2C(=O)N2CCOCC2)c1	0	0	-	-
O=C(CC(c1ccccc1)c1ccccc1)NCC1CCCO1 (configuration not stated)	0	-	-	-
CS(=O)(=O)N(CC(=O)N1CCCCC1)C1CCCCC1	0	13	0	0	CHO-K1 ctr=0;KCNQ1 sel pot=0;KCNQ2 pot conf=0;Kir21 spec=0
Cc1ccc(C(CCN)c2ccco2)cc1 (configuration not stated)	0	-	-	-
Cc1ccc(C(C2=C(O)CC(C)(C)CC2=O)C2C(=O)CC(C)(C)CC2=O)o1 (configuration not stated)	0	8.7	-	-	CHO-K1 ctr=0;KCNQ1 sel pot=54;KCNQ2 pot conf=1.5;Kir21 spec=0;KCNQ2 W236L pot=46%
Cc1cc(C)n(-c2cccc(CN(C)Cc3nc(-c4cnccn4)no3)c2)n1	0	-	-	-
CC(C)N1CC(C(=O)Nc2ccc(Cl)c([N+](=O)[O-])c2)CC1=O (configuration not stated)	0	0	-	-
COc1cc(C)c(S(=O)(=O)NOCc2ccccc2)c(C)c1C	0	-	0	0
CCN(c1ccccc1)S(=O)(=O)c1ccc(NC(=O)c2nc(S(C)(=O)=O)ncc2Cl)cc1	0	9	0	74%	CHO-K1 ctr=0;KCNQ1 sel pot=0;KCNQ2 pot conf=0;Kir21 spec=0;KCNQ2 W236L pot=0
O=C(NCCO)C(=O)NCC1OCCCN1S(=O)(=O)c1cc(F)ccc1F (configuration not stated)	0	-	-	-
COc1ccc(-c2ccnc(SCC(=O)c3ccc(OC)c(OC)c3)n2)cc1	0	0	-	-
N#Cc1cnc(Oc2ccc(Cl)cc2)nc1N	0	0	-	-
Nc1cc(=O)nc(SCC(=O)Nc2ccccc2Cl)n1-c1ccccc1	0	0	-	-
Cc1cc(C)c2nc(N3CCCC(C(=O)NCCCN4CCOCC4)C3)sc2c1 (configuration not stated)	0	-	-	-
COc1cc(NS(=O)(=O)c2ccc(Nc3nc(-c4ccccc4)cs3)cc2)nc(OC)n1	0	0	0	0
Cn1nc(C(=O)OCC(=O)Nc2cccc(S(=O)(=O)N3CCCC3)c2)c2ccccc2c1=O	0	0	-	-
Cc1ccccc1NC(=O)C(=O)NNC(=O)COc1ccc2ccccc2c1	0	7	0	248%	CHO-K1 ctr=0;KCNQ1 sel pot=0;KCNQ2 pot conf=20;Kir21 spec=0;KCNQ2 W236L pot=0
Cc1ccc(C(=O)CC(=O)c2cc(Cl)ccc2O)cc1	0	6	0	0	CHO-K1 ctr=0;KCNQ1 sel pot=0;KCNQ2 pot conf=27;Kir21 spec=0;KCNQ2 W236L pot=0
COc1cc2c(cc1OC)CN(CC(=O)Nc1cccc(C)c1)CC2	0	-	-	-
CC(C)(C)Cc1nc2ccccc2n1CCc1ccccc1	0	-	53.0%	0
C=CCn1c(=S)[nH]c2scc(-c3ccc(C)o3)c2c1=O	0	16	0	384%	CHO-K1 ctr=4.1;KCNQ1 sel pot=0;KCNQ2 pot conf=46;Kir21 spec=0;KCNQ2 W236L pot=0
CCOc1cc(N2CCOCC2)c(OCC)cc1NC(=O)Cc1cccc(OC)c1	0	10	0	0	CHO-K1 ctr=36;KCNQ1 sel pot=14;KCNQ2 pot conf=72;Kir21 spec=0;KCNQ2 W236L pot=0
Cc1ccc(NC(=O)Cc2ccccc2)c(C)c1	0	6.36	-	-	CHO-K1 ctr=3.4;KCNQ1 sel pot=0;KCNQ2 pot conf=7.4;Kir21 spec=0;KCNQ2 W236L pot=0
COc1ccc(N2CCN(Cc3nc(N)nc(Nc4ccc(C)c(Cl)c4)n3)CC2)cc1	0	11.1	0	0	CHO-K1 ctr=59.7;KCNQ1 sel pot=7.2;KCNQ2 pot conf=20.7;Kir21 spec=0;KCNQ2 W236L pot=0
COc1cc(C)c(C)cc1S(=O)(=O)n1c(C)nc2ccccc21	0	-	-	-
